# Screening data (PubChem)
# Ecoli rRNA inh = reduced GFP signal of wild-type E. coli, primary screen, bacterial rRNA inhibitor project, GFP/RFP fluorescence, OD600, single point; E. coli WT GFP vs humanized-ribosome RFP mutants, 24 h; stronger effect = lower value; DMSO median 0, no signal -100; GFP signal change (wild-type ribosome), % (test concentration not listed); 350,000 compounds, 1.6% hits; AID 720706, 2013;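 active means significant combined selectivity score with lowered wild-type GFP, culture density cut under 30%, mutant RFP and density less affected; inactive means any of these conditions unmet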
# CaV13 FRET inh = Disruptors of the CACNA1D IQ motif to Ca2+-dependent inactivation inhibitor domain association, primary screening, Förster resonance energy transfer in intact living …. 340,000 compounds, 0.098% hits. HEK cells, CFP/YFP FRET ICDI-IQ, plate reader, 10 min; percent FRET-ratio fall versus neutral wells. inhibition, % at 12.3 µM;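 active means mean replicate inhibition of at least 30% and at least 1% of replicates passing that level; inconclusive means only one of the two criteria is met; inactive means neither criterion is met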;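 further: 0% = median of the neutral control wells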
# PGC1a acetyl inh = inhibitors of PGC1a acetylation signal, primary screen, cell-based, U2OS, AlphaScreen, inhibitor mode; 350,000 compounds, 0.17% hits; AlphaScreen anti-acetyl-lysine; with virally co-expressed GCN5 acetyltransferase; inhibition, % at 15.6 µM;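 active means every replicate shows inhibition of at least 40%; inconclusive means mean inhibition at least 40% but some replicate below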;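 further: 0% = neutral control wells and 100% = positive control wells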
# DENV2 CPE = inhibitors of DENV2 cytopathic effect, primary screen, cell-based, plate reader, single concentration | CPE inhibition, % at 9.99 µM | 350,000 compounds, 1.7% hits | DENV2-infected cells, cytopathic effect rescue; in the data active means CPE inhibition above about 20%, passing the limit was not always enough; inconclusive means no clear call, values can overlap the other calls; tested in BHK-21 cells;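 further: 0% = median of neutral control wells and 100% = median of positive control wells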
# INS-1E GSIS act = GLuc luminescence reporter in INS-1E cells, primary screen for activators of glucose-dependent secretion of insulin; INS-1E GLuc reporter insulin secretion, 2-3 h; activation, % at 16.6 µM; 370,000 compounds, 0.61% hits; AID 743287, 2014;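 active means lowest replicate activation of at least 40%, so every replicate reaches that level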;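 further: 0% = median of neutral control wells and 100% = median of IBMX positive control wells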
# ERAP1 inh = human ERAP1 aminopeptidase inhibitors, primary screen, biochemical, single point, plate reader; AID 652197, 2013; 340,000 compounds, 0.15% hits; inhibition, % at 10.7 µM; Endoplasmic reticulum aminopeptidase 1 (Homo sapiens), Q9NZ08; recombinant ERAP1, Leu-AMC fluorescence, 60 min;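 active means mean replicate inhibition of at least 30%, or all replicates individually reaching that 30% level; inactive means mean below 30% and not every replicate reaching it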;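 further: 0% = neutral control wells and 100% = L-leucinethiol positive control wells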
# The depositor's hits bear a star; i = inactive; ? = inconclusive; . = no result given; + = active, no number. An excerpt weighted towards active compounds, which were near 3.2% of everything screened.
SMILES,Ecoli rRNA inh,CaV13 FRET inh,PGC1a acetyl inh,DENV2 CPE,INS-1E GSIS act,ERAP1 inh
C[C@H]1CN([C@@H](C)CO)C(=O)c2cccc(NC(=O)CCCCCC(=O)Nc3ccccc3N)c2O[C@@H]1CN(C)C(=O)Nc1ccc(C(F)(F)F)cc1,-2,.,7,2,21,-2
COc1cccc(NC(=O)N2CCN(c3nc(-c4cccc(OC)c4)cs3)CC2)c1,-30*,-11,-3,0,9,.
O=C(Nc1ccccc1)Nc1sccc1-c1nc2ccccc2s1,-21*,-17,3,-10,29,0
CN(C)C(=O)C[C@@H]1CC[C@H]2[C@@H](COC[C@@H](O)CN2C(=O)C2CCCC2)O1,2,.,7,11,6,.
COc1ccc(C(O)c2nc(-c3cc(F)cc(F)c3)cs2)cc1 (stereo not given),-9,-4,.,-7,-37,-1
COc1ccccc1-c1ccc2c(c1)[C@H]1[C@H](CCN1S(=O)(=O)c1ccccc1F)[C@H](CO)N2,-5,.,-10,23*,8,-1
C[C@H]1CN([C@@H](C)CO)C(=O)c2cccc(NC(=O)c3cnccn3)c2O[C@@H]1CN(C)Cc1ccc2c(c1)OCO2,1,.,21,24*,6,10
O=C(C[C@@H]1CC[C@H]2[C@@H](COC[C@H](O)CN2C(=O)Nc2ccc(Cl)cc2)O1)NCc1ccncn1,-6,.,3,3,-12,-1
Cc1onc(-c2c(F)cccc2Cl)c1C(=O)N1CCSCC1,-29*,-4,10,4,5,1
CCc1ccc(C(=O)NNC(=O)c2c(CC)noc2C)cc1,14,.,.,37*,12,-2
CCOc1ccc(C(=S)N2CCCC2)cc1OC,.,-4,16,5,.,2
CCN(C(=O)COC(=O)c1cc2c(s1)CCCCC2)C1CCS(=O)(=O)C1 (stereo not given),11,-5,0,60*,-1,-1
CCOC(=O)[C@]12CCCC=C1N(Cc1ccco1)C(=O)[C@H](CC(=O)N1CCC(c3ccccc3)CC1)C2,-12,-3,.,38*,.,-2
CCCN1C[C@H](C)[C@H](OC)CN(C)C(=O)c2cc(NC(=O)c3ccno3)ccc2OC[C@@H]1C,2,.,8,-7,6,1
COc1ccc(COC(=O)C2=C(C)NC(=O)NC2c2ccc(F)cc2)cc1 (stereo not given),-15,-5,15,61*,-31,6
COc1ccc2cc(C#N)c(SCC(=O)NNC(=O)Cc3ccccc3)nc2c1,.,-3,-2,.,.,.
C[C@@H]1CN([C@@H](C)CO)C(=O)Cc2cc(NC(=O)Nc3ccc(C(F)(F)F)cc3)ccc2O[C@H]1CN(C)C(=O)Nc1ccc(C(F)(F)F)cc1,1,.,-2,53*,-10,-4
COc1ccc(S(=O)(=O)n2nc(OC(C)=O)cc2N)cc1,9,-10,.,2,-33,3
COc1ccc(CN(C)C[C@H]2OCCCC[C@@H](C)Oc3ccc(NS(=O)(=O)c4ccccc4)cc3C(=O)N([C@@H](C)CO)C[C@H]2C)cc1,1,.,-1,34*,-2,-3
CN(CCO)c1nc(NCc2ccccc2)c2cnn(C)c2n1,0,-4,0,-1,41*,-1
COCC(=O)N1CC2(C1)[C@H](c1ccccc1)[C@H](CO)N2C(=O)c1cccnc1,3,.,4,-4,17,4
COc1ccc(C(CC(=O)Nc2ncccc2C)N2Cc3ccccc3C2=O)cc1 (stereo not given),5,-18,-13,-4,17,-4
C[C@H](CO)N1C[C@H](C)[C@H](CN(C)Cc2ccccc2)OCCCC[C@H](C)Oc2ccc(NC(=O)C3CCCCC3)cc2C1=O,-2,.,0,-3,-12,-2
O=C(CN1C(=O)NC2(CCOc3ccccc32)C1=O)c1ccc(Cl)s1 (stereo not given),-32*,-2,.,5,-30,-7
